Reference: PMC10313818

How the values were obtained:
[1] = target: 60 kDa heat shock protein, mitochondrial (UniProt P10809); test: cross-link between two proteins; cross-linking mass spectrometry
[2] = target: ADP/ATP translocase 3 (UniProt P12236); test: cross-link between two proteins; co-fractionation; cross-linking mass spectrometry
Chain of ADP/ATP translocase 3 (P12236 whole entry): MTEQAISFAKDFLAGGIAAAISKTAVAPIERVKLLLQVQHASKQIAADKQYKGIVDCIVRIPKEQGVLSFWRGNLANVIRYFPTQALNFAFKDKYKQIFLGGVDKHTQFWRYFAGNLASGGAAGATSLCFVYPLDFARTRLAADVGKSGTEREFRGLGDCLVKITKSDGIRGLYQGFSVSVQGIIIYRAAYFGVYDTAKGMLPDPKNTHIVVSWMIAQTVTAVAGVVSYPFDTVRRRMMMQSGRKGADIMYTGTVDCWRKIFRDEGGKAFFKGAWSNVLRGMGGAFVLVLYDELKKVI

Substance | listed as a hit [1] | listed as a hit [2]
Putative GTP-binding protein 6, O43824 | yes | 
ADP/ATP translocase 2, P05141 |  | yes
